This is part of a sample that, as a whole, favours compounds with a hit. Of some 79,000 tested, about 15% had one in any assay. Rule as the data show it: active = growth inhibition above about 70%; inactive = the rest.
Key:
[1] = NCI Yeast Anticancer Drug Screen. Data for the rad50 strain (AID 155);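 also: 0% = growth of vehicle-only cultures of the same strain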; conditions: S. cerevisiae rad50 strain growth inhibition; at 50.0 µM; active compounds read high
Summary of the method: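 Compounds were tested on a yeast strain with an engineered DNA damage repair alteration; the reported value is growth inhibition normalised to vehicle treatment.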

[2] = NCI Yeast Anticancer Drug Screen. Data for the mec2-1 strain (AID 157); conditions: S. cerevisiae mec2-1 strain, at 50.0 µM, active compounds read high
Summary of the method: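 Strain: mec2-1 (DNA repair/cell cycle alteration). Compound exposure, then growth measured; inhibition expressed relative to vehicle.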

[3] = NCI Yeast Anticancer Drug Screen. Data for the sgs1 mgt1 strain (AID 161);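 also: 0% = growth of cultures given vehicle only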; conditions: S. cerevisiae sgs1 mgt1 strain, at 50.0 µM, active compounds read high
Summary of the method: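 Read-out: growth inhibition vs vehicle controls. Cells: mutant yeast strain deficient in DNA damage repair.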

[4] = NCI Yeast Anticancer Drug Screen. Data for the cln2 rad14 strain (AID 165);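 also: 0% = growth equal to vehicle treated cultures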; conditions: S. cerevisiae cln2 rad14 strain, at 50.0 µM, active compounds read high
Summary of the method: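 Compounds are applied to the cln2 rad14 yeast strain, and growth is then compared with that of vehicle-treated cultures to give inhibition.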

[5] = NCI Yeast Anticancer Drug Screen. Data for the bub3 strain (AID 167); conditions: S. cerevisiae bub3 mutant strain, at 50.0 µM, active compounds read high
Summary of the method: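 Growth of a checkpoint-deficient yeast mutant is measured after compound exposure. Values represent inhibition relative to vehicle.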

[6] = NCI Yeast Anticancer Drug Screen. Data for the mlh1 rad18 strain (AID 175); conditions: S. cerevisiae mlh1 rad18 strain growth inhibition; at 50.0 µM; active compounds read high
Summary of the method: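 Read-out is yeast growth inhibition, calculated against vehicle-only controls. The compound was applied to a strain engineered with DNA damage repair alterations.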

Measured: growth inhibition

CCCCC(=O)OCC(=O)[C@]1(O)Cc2c(O)c3c(c(O)c2[C@@H](OC2CC(NC(=O)C(F)(F)F)C(O)C(C)O2)C1)C(=O)c1c(OC)cccc1C3=O (stereo not given in full)
inactive: [1] 19.5% | [2] 21.3% | [3] 29.9% | [4] 4.9% | [5] 53% | [6] 30.8%

COc1ccccc1NC(=O)C(=O)C(c1cnc2ccc([N+](=O)[O-])cc2n1)[N+](=O)[O-] (stereo not given)
inactive: [1] 16.2% | [2] -3.4% | [3] 6.3% | [4] 18.5% | [5] 7.6% | [6] -0.2%

COC(=O)c1c2c(cc3c1CC1(C3)Cc3ccc4c(c3C1=O)CCC4)CCC2 (stereo not given)
inactive: [1] 12.5% | [2] 14.4% | [3] -7.35% | [4] -13.8% | [5] -21.1% | [6] -86%

CCC(C)(C)c1ccc(O)c(CNCCO)c1
inactive: [1] 26.8% | [2] -2.55% | [3] 2.9% | [4] -18.9% | [5] 7.55% | [6] 8.85%

O=c1nc(/C=C/c2ccccc2Cl)cc2n1CCN2CCO
inactive: [1] -17.4% | [2] -10.7% | [3] -4.2% | [4] 4.1% | [5] -3.1% | [6] -10.2%

Cc1cccc(NC(=O)COc2ccc(Cl)cc2)c1C
inactive: [1] 12.4% | [2] 8.6% | [3] 5.1% | [4] -15.2% | [5] 13.1% | [6] -4.7%

Nc1ccc(/C=C\C(=O)c2ccccc2)cc1
inactive: [1] 16.4% | [2] 1.05% | [3] 12.1% | [4] 12.6% | [5] 4.25% | [6] 17.4%

NC(N)=Nc1ccc(CC(N)C(=O)NCC(=O)C(CC(=O)O)c2ncc(NC(=O)C(F)(F)F)o2)cc1 (stereo not given)
inactive: [1] -17.4% | [2] -1.75% | [3] -5.15% | [4] -4% | [5] -19.6% | [6] 7.35%

Cc1ccc(Sc2ccc3ccccc3c2)nc1
inactive: [1] 6.75% | [2] -8.2% | [3] -17.6% | [4] -12.2% | [5] 5.05% | [6] -16.9%

Cc1cc(C)nc(NS(=O)(=O)c2ccc(NC(=O)C(Cl)(Cl)Cl)cc2)n1
inactive: [1] -34% | [2] -24.6% | [3] -35.4% | [4] -13% | [5] -42% | [6] -39.8%

CCOC(=O)C(Cc1ccc([N+](=O)[O-])cc1)(Cc1ccc([N+](=O)[O-])cc1)C(=O)OCC
inactive: [1] -8.9% | [2] -0.75% | [3] -15.3% | [4] -8.95% | [5] -25.6% | [6] -17.2%

CC(C)(C)CC(C)(O)COC(=S)S (stereo not given)
inactive: [1] -10.5% | [2] -18% | [3] 1.65% | [4] -11.2% | [5] -7.45% | [6] 0.55%

O=C(NCC1CC1)c1ccccc1NC(=O)c1cc2ccccc2oc1=O
inactive: [1] -7.9% | [2] -8.25% | [3] 8.4% | [4] 9.85% | [5] 18.7% | [6] 19.8%

CCSCC1(c2ccc(OC)cc2)NC(=O)NC1=O (stereo not given)
inactive: [1] -20.5% | [2] 2.65% | [3] 7.6% | [4] -10.1% | [5] -10.7% | [6] 1.05%

N#C/C(=C/c1cccc2ccccc12)C(N)=O
inactive: [1] 21.6% | [2] 32.9% | [3] 28.4% | [4] 6.2% | [5] 28.6% | [6] 26.1%

O=C(O)CSc1n[nH]c(-c2ccccc2)n1
inactive: [1] -14.2% | [2] -4.3% | [3] -7.5% | [4] 2.55% | [5] 2.3% | [6] -9.35%

CCC1(C)CC(C)(C)c2ccc(C)cc21 (stereo not given)
inactive: [1] -0.8% | [2] -2.75% | [3] -6.4% | [4] -9.2% | [5] -2.9% | [6] -2.25%

CNc1nc2c(C)ccc3[nH]c(NC)nc3c-2n1
inactive: [1] -22.2% | [2] -25.1% | [3] -6.65% | [4] 1.95% | [5] -41.4% | [6] -15.9%

OC1(c2ccccc2)CCCN(Cc2ccccc2)C1 (stereo not given)
inactive: [1] 3.75% | [2] 7% | [3] 6.6% | [4] -17.4% | [5] 14.6% | [6] 15.8%

COc1ccc(C2SCC(=O)N2NC(=O)c2ccc(NC(C)=O)cc2)cc1 (stereo not given)
inactive: [1] -50% | [2] -49.5% | [3] -62.5% | [4] -8.9% | [5] -21.7% | [6] -61.5%
